Sampled rows, rich in hits. Any-hit rate of the full collection: about 17%.
TDP1 cell CPT: DT40-hTDP1 cell growth loss with CPT; chicken DT40 Tdp1-/-;hTDP1 cells + 20 nM CPT, ATP luminescence, 48 h; Potency, µM (top dose mostly 46.2 µM), for the others: top-dose activity change, negative = growth inhibition, actives largely listed as inhibitors; 420,000 compounds, 12% hits; AID 686979; also: % is scaled to controls: 0 for no effect and ±100 for the full control effect; nearly all actives have a fitted effect of over 55% in size
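Chicken DT40 Tdp1-/- cells stably complemented with human TDP1 were seeded at 400 cells/well in medium containing 20 nM camptothecin, exposed to pin-transferred compounds, and grown at 37 °C for at least 48 hr. Viability was read as ATP luminescence.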
TGFb SMAD3 inh: TGF-b pathway inhibition; HepG2 CAGA-GFP TGF-b/SMAD3 reporter, GFP fluorescence, 18 h; TGF-beta stimulated, 500 pg/mL final; Potency, µM (highest dose often 46.1 µM), for the others: top-dose activity, negative = inhibition, most hits filed as inhibitors; 410,000 compounds, 1.2% hits; also: % is scaled to controls: 0 for no effect and ±100 for the full control effect; nearly all actives have a fitted effect of over 65% in size
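Smad-responsive CAGA-GFP expression was quantified in HEPG2 cells exposed to compounds and 500 pg/mL final TGF-beta for 18 h at 37 degrees C; unstimulated wells defined full inhibition.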
HepG2 tox: kills HepG2 cells in TGF-b inhibitor counter-screen. AID 588856. HepG2 CAGA-GFP viability, ATP luminescence, 18 h. 410,000 compounds, 0.76% hits. Potency, µM (highest dose often 46.1 µM), for inactives: at the top dose activity change, negative = cytotoxicity, usual class: cytotoxic
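CellTiter-Glo luminescence gave cytotoxicity after 18 hours at 37 degrees C. The cells were HepG2 CAGA-GFP in 1% FBS DMEM, stimulated with 500 pg/mL TGF-beta after compound addition. %Activity was normalised to no-cell wells (complete cell-killing) and DMSO (no toxicity), and curves were fitted and classified.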
HT1080 IDH1KD tx: kills HT-1080 cells with IDH1 knockdown | HT-1080 IDH1 knockdown viability, ATP luminescence, 48 h | Potency, µM (top dose mostly 46.1 µM), for inactives: top-dose activity, negative = toxicity, most hits filed as cytotoxic | 360,000 compounds, 2% hits | AID 686971;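 also: 0% = DMSO wells and -100% = cell-free medium wells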
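Assay cells: HT-1080 with IDH1 knockdown, 750 per well, RPMI/5% FBS. Exposure: 48 h at 37 °C following 2 h pre-incubation. Read: CellTiter-Glo luminescence; fitted concentration-response, curve class assigned.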
HT1080NT lethal: kills 2HG-producing HT-1080-NT fibrosarcoma cells; HT-1080-NT fibrosarcoma viability, CellTiter-Glo ATP luminescence, 48 h; Potency, µM (series often up to 46.1 µM), for inactives: top-dose activity, negative = less viability, hits mostly cytotoxic; 360,000 compounds, 1.6% hits; AID 686970;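 also: NT is the 2HG producing partner of a matched IDH1 knockdown line; 0% = DMSO-treated cells and -100% = media-only wells without cells; nearly all actives have a fitted effect of over 55% in size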
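Fibrosarcoma NT cells, 750 per well in 5% FBS RPMI, were exposed to compound for 48 hours. Viability: CellTiter-Glo luminescence.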
DT40 TDP1 no CPT: qHTS for Inhibitors of human tyrosyl-DNA phosphodiesterase 1 (TDP1): qHTS in cells in absence of CPT; DT40 Tdp1-/- hTDP1 cells, no CPT, ATP luminescence, 48 h; Potency, µM (highest dose often 46.2 µM), for inactives: top-dose activity change, negative = growth inhibition, hits mostly inhibitors; 420,000 compounds, 15% hits; also: % is scaled to controls: 0 for no effect and ±100 for the full control effect; nearly all actives have a fitted effect of over 55% in size
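DT40 Tdp1-/-;hTDP1 cells, no CPT (DMSO vehicle only), 400 cells/well; compounds pin-transferred; ≥48 hr, 37 °C; CellTiter-Glo 30 min RT dark, luminescence read.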
* = called active by the depositor; [ ] = another dose, or the depositor's remark. Calls follow the shape of the dose curve; as a rule, active = well fitted curve in the direction sought with a large enough effect; inconclusive = small, poorly fitted or top-dose-only effect, or another doubt; inactive = no such curve, though single readings can be large; an effect the other way counts as inactive or inconclusive. Potency is read from the fitted curve at half-maximal effect.

`Nc1ccc(S(=O)(=O)Nc2nccc(/C=C/c3cccc(Br)c3)n2)cc1` gave TDP1 cell CPT 4.5%, TGFb SMAD3 inh inconclusive, HepG2 tox -32.2%, HT1080 IDH1KD tx inconclusive, HT1080NT lethal -27.1% and DT40 TDP1 no CPT -28.9%.
Screening O=C1/C(=C/c2ccccc2F)SC(=S)N1CC(=O)N1CCCCC1c1cccnc1 (stereo not drawn) returned TDP1 cell CPT 3.66µM*, TGFb SMAD3 inh inconclusive, HepG2 tox 12.6µM*, HT1080 IDH1KD tx -9.6%, HT1080NT lethal -1.6% and DT40 TDP1 no CPT 3.66µM*.
`CCCCCCCC(=O)Nc1cc(C(=O)NCc2ccc(C)cc2)ccc1N1CCC2(CC1)CC(c1cccc(Br)c1)=NO2` gave TDP1 cell CPT inconclusive, TGFb SMAD3 inh 0.4%, HepG2 tox -2.3%, HT1080 IDH1KD tx 10.9%, HT1080NT lethal 9.2% and DT40 TDP1 no CPT inconclusive.
Cc1ccc(-c2nc(SCC(=O)N(C)c3c(N)n(Cc4ccccc4)c(=O)[nH]c3=O)n[nH]2)cc1 was read as TDP1 cell CPT -3.0%, TGFb SMAD3 inh -5.5%, HepG2 tox 4.1%, HT1080 IDH1KD tx 2.7%, HT1080NT lethal 12.9% and DT40 TDP1 no CPT 9.0%.
`COC(=O)C1CCN(c2ccc(C(N)=O)cc2[N+](=O)[O-])CC1` gave TDP1 cell CPT inconclusive, TGFb SMAD3 inh -5.3%, HepG2 tox -4.8%, HT1080 IDH1KD tx -1.4%, HT1080NT lethal 17.5% and DT40 TDP1 no CPT -8.3%.
`CC(Sc1nc(N)cc(N)n1)C(=O)NCC1CCCO1` (stereo not drawn) gave TDP1 cell CPT -0.8%, TGFb SMAD3 inh 14.9%, HepG2 tox 2.3%, HT1080 IDH1KD tx -8.0%, HT1080NT lethal -5.2%[9.24 µM] and DT40 TDP1 no CPT 0.0%.
CC1(C)CC(NC(=O)c2cc(Cl)ccc2Cl)CC(C)(C)N1 was read as TDP1 cell CPT 9.7%, TGFb SMAD3 inh 11.4%, HepG2 tox 18.9%, HT1080 IDH1KD tx 4.9%, HT1080NT lethal 17.0% and DT40 TDP1 no CPT 3.3%.
Screening Cc1ccc2oc(=O)n(CCCOc3ccccc3Cl)c2c1 returned TDP1 cell CPT 20.6µM*, TGFb SMAD3 inh inconclusive, HepG2 tox -13.3% and DT40 TDP1 no CPT inconclusive.
Screening COc1cc2c(cc1NC(=O)CSc1nc3ccccc3[nH]1)oc1ccccc12 returned TDP1 cell CPT inconclusive, TGFb SMAD3 inh inconclusive, HepG2 tox -33.9%, HT1080 IDH1KD tx inconclusive, HT1080NT lethal inconclusive and DT40 TDP1 no CPT inconclusive.
`COc1ccc(C2c3c(-c4ccccc4O)n[nH]c3C(=O)N2Cc2ccco2)cc1` (stereo not drawn) gave TDP1 cell CPT inconclusive, TGFb SMAD3 inh inconclusive, HepG2 tox -21.0%, HT1080 IDH1KD tx inconclusive, HT1080NT lethal inconclusive and DT40 TDP1 no CPT inconclusive.
For Cc1cc(OCC(=O)Nc2cc(-c3nn4c(C)nnc4s3)ccc2C)ccc1Cl the results were TDP1 cell CPT 4.11µM*, TGFb SMAD3 inh -3.4%, HepG2 tox 7.6%, HT1080 IDH1KD tx 10.4%, HT1080NT lethal 1.5% and DT40 TDP1 no CPT inconclusive.
Screening CC(Oc1cccc(Cl)c1)C(=O)Nc1cc(=O)n(C)c(=O)n1C (stereo not drawn) returned TDP1 cell CPT inconclusive, TGFb SMAD3 inh 10.4%, HepG2 tox 0.1%, HT1080 IDH1KD tx -28.5%, HT1080NT lethal 9.2% and DT40 TDP1 no CPT 13µM*.
COc1ccc(C(CNC(=O)C2CC(=O)N(Cc3ccc(C)cc3)C2)N(C)C)cc1 (stereo not drawn) was read as TDP1 cell CPT -20.5%, TGFb SMAD3 inh -1.1%, HepG2 tox 7.5%, HT1080 IDH1KD tx -4.9%, HT1080NT lethal -1.3% and DT40 TDP1 no CPT 7.4%.
Screening CCN(C(=O)C1CCN(c2ncnc3c2nc2n3CCCCC2)CC1)c1cccc(Cl)c1 returned TDP1 cell CPT inconclusive, TGFb SMAD3 inh 11.2µM*, HepG2 tox -22.0% and DT40 TDP1 no CPT inconclusive.
Screening C[C@@H](C[C@@H](O)[C@H](O)C(C)(C)O)[C@@H]1CC[C@]2(C)C3=CC[C@H]4C(C)(C)C(=O)CC[C@]4(C)[C@H]3CC[C@@]12C returned TDP1 cell CPT 7.31µM*, TGFb SMAD3 inh 11.2µM*, HepG2 tox 11.2µM*, HT1080 IDH1KD tx 4.1%, HT1080NT lethal 1.0% and DT40 TDP1 no CPT 6.51µM*.
Screening CCOc1ccc(-c2nc(CSCC(=O)N3CCN(c4cccc(C(F)(F)F)c4)CC3)c(C)o2)cc1 returned TDP1 cell CPT 20.6µM*, TGFb SMAD3 inh inconclusive, HepG2 tox -37.6% and DT40 TDP1 no CPT 10.3µM*.
For O=C(/C=C/c1ccccc1)Nc1ccc(S(=O)(=O)N2CCOCC2)cc1 the results were TDP1 cell CPT -18.5%, TGFb SMAD3 inh -33.7%, HepG2 tox -41.6%, HT1080 IDH1KD tx -8.1%, HT1080NT lethal 0.2% and DT40 TDP1 no CPT -18.0%.
Screening COc1ccc(NC(C)C(=O)N/N=C/c2ccc([N+](=O)[O-])s2)cc1 (stereo not drawn) returned TDP1 cell CPT 16.4µM*, TGFb SMAD3 inh 12.6µM*, HepG2 tox 17.8µM*, HT1080 IDH1KD tx -3.6%, HT1080NT lethal -21.2% and DT40 TDP1 no CPT 23.1µM*.
Screening COc1ccc(NC(=O)c2cc3nc(-c4ccc(Cl)c(Cl)c4)cc(C(F)(F)F)n3n2)c(OC)c1 returned TDP1 cell CPT 10.0%, TGFb SMAD3 inh 0.8%, HepG2 tox 5.6% and DT40 TDP1 no CPT 5.7%.
`CCn1nc(C)cc1C(=O)NCCN1Cc2ccccc2OC(c2ccccc2F)C1` (stereo not drawn) gave TDP1 cell CPT inconclusive and DT40 TDP1 no CPT 16.4µM*.

Bioassay records: PubChem, National Center for Advancing Translational Sciences (NCATS)
